Lmaj promast – reduces viability of Leishmania major promastigotes. resazurin fluorescence viability. inhibition, % at 10 µM. hit rate 9% among 200,000; in the data active means inhibition above about 50%;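 further: promastigotes grown with compound for 44 hours at 28 °C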
WT yeast gro inh – growth inhibition of WT yeast, mitochondrial fusion screen; mitochondrial fusion phenotypic screen, WT strain; inhibition, % at 10 µM; hit rate 2.1% among 190,000; AID 1362; in the data active means inhibition above about 58%; tested in S. cerevisiae
m-calpain inh – calpain II (pig) inhibition. purified calpain II, fluorogenic peptide substrate, 30 min. hit rate 0.37% among 220,000. inhibition, % at 16 µM;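 active means inhibition above about 50%, limit read from the data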
KCC2 mod – modulates chloride dependent transport by human KCC2; KCC2 cells, thallium flux FluoZin-2 fluorescence; hit rate 2.2% among 190,000; Q9H2X9; B-score of Tl+ flux slope (higher = more flux/activation; lower = inhibition) at 10 µM;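 active means thallium flux slope and its plate-corrected score both differing from the plate sample mean at a set confidence after two filtering rounds, in either direction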;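 further: slope of fluorescence scaled to starting intensity during 10 to 20 s after thallium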
Target sequence (Q9H2X9 whole entry, looked up): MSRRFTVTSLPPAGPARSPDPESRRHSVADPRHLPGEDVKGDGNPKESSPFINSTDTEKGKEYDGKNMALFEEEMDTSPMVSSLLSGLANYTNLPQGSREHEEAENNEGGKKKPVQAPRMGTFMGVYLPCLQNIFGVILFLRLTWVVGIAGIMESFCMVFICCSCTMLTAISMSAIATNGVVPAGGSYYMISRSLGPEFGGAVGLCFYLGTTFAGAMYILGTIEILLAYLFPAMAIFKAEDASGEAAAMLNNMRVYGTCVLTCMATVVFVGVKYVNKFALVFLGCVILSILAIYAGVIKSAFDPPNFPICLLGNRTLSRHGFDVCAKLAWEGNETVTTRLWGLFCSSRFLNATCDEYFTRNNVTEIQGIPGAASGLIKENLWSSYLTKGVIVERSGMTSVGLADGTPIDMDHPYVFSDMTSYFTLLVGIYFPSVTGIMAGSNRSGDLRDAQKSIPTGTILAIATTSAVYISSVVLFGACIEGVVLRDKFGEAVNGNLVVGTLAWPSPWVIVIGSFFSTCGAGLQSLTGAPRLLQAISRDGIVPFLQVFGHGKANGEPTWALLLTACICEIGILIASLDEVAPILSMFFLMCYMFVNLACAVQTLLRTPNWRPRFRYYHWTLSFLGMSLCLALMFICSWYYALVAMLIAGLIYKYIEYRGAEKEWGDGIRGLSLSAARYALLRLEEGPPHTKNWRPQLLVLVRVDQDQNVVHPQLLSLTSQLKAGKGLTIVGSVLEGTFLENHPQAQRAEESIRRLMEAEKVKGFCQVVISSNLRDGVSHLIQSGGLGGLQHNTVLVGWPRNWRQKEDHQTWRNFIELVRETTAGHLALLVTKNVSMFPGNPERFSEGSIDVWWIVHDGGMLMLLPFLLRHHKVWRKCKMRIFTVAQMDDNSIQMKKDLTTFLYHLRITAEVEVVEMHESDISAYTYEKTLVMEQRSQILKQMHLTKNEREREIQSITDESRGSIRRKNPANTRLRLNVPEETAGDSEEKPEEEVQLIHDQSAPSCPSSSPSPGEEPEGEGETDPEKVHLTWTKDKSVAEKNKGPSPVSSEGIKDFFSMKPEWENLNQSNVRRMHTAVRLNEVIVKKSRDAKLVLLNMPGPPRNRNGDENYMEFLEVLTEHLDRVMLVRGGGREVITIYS
ROMK mod – human ROMK K+ channel modulation, primary screen. B-score at 10 µM. Tet-inducible ROMK, thallium flux fluorescence; actives lie on both sides. AID 1918. hit rate 2% among 130,000. P48048;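 active means signal ratio slope over the read window, or its plate-corrected B-score, at least 3 SD from the plate mean, either direction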;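 further: B-score of the F/F0 ratio slope over 7 to 12 s after thallium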
KCC2 sec1 – KCC2 (human) modulation, secondary assay. shares compounds with KCC2 mod. HEK293-KCC2, thallium flux, FluoZin2 fluorescence; hits give high values. normalised thallium flux (F/F0 slope) at 10 µM. hit rate 15% among 3,700. AID 1713;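 active means thallium flux slope above the same plate's solvent-only control mean plus 3 SD; inconclusive means the two replicate wells disagree; inactive means no significant difference from solvent-only control wells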
KCC2 bumet counter – thallium flux despite bumetanide block in KCC2 cells, secondary assay 3 | shares compounds with KCC2 mod | HEK293-KCC2 + bumetanide/ouabain, thallium flux FluoZin2; hits give high values | normalized thallium flux at 10 µM | hit rate 49% among 3,700;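 active means thallium entry rate above the same plate's blocked-transporter control wells by more than 3 SD; inconclusive means the two repeat wells disagree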;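 further: raw slope of fluorescence over initial fluorescence between 10 and 20 s after thallium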
KCC2 secondary2 – KCC2 (human) modulation, second secondary assay | shares compounds with KCC2 mod | HEK293-KCC2, thallium flux FluoZin2 fluorescence; actives lie on both sides; F/F0 rise rate, 10–20 s post-thallium | normalized thallium flux at 10 µM | hit rate 23% among 3,700 | AID 1715;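 active means thallium flux slope more than 3 SD above or below the plate's solvent-only control mean, mostly below; inconclusive means the two repeat wells disagreed; inactive means no significant shift from solvent-only controls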;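 further: raw slope with 0.1% DMSO as baseline and bumetanide as block control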
HEK293 Tl flux – parental HEK flux effect, counter-screen. thallium flux rate (normalised fluorescence) at 10 µM. shares compounds with KCC2 mod. HEK293 parental cells, thallium flux FluoZin2, ouabain; baseline-ratio fluorescence slope, 10–20 s after thallium. hit rate 46% among 3,700;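 active means thallium flux rate significantly above the same plate's solvent-only control wells, beyond their mean plus 3 SD; inconclusive means the two replicate wells gave conflicting results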
KCC2 ouabain – modulates human KCC2 on retest with ouabain | shares compounds with KCC2 mod | HEK293-KCC2, thallium flux FluoZin2 fluorescence; bidirectional: low = inhibitor, high = activator | raw Tl+ flux slope (below DMSO = inhibition, above = activation) at 10 µM | hit rate 48% among 3,700 | AID 1717;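 active means thallium flux slope beyond 3 SD from same-plate DMSO control mean in most replicates, usually higher, sometimes lower; inconclusive means repeat tests gave conflicting results; inactive means no significant difference from controls in most replicates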;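 further: slope of initial-normalized fluorescence between seconds 10 and 20 after thallium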
HEK293 Tl flux2 – acts in parental HEK cells, second KCC2 counter-screen; HEK293 parental, thallium flux FluoZin-2 fluorescence slope; shares compounds with KCC2 mod; thallium flux slope at 10 µM; AID 1718; hit rate 33% among 3,700;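 active means thallium flux slope above the same plate's solvent-control mean plus 3 SD in both duplicate wells; inconclusive means duplicate wells that disagreed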;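 further: run without ouabain in cells lacking the KCC2 cotransporter; slope of fluorescence scaled to its starting value between 10 and 20 s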
Starred values were filed as active, the others as inactive; ? = inconclusive; · = no result given. Rows were chosen to be rich in hits. Some 12% of all compounds tested hit in one or more screens of this group.

SMILES	Lmaj promast	WT yeast gro inh	m-calpain inh	KCC2 mod	ROMK mod	KCC2 sec1	KCC2 bumet counter	KCC2 secondary2	HEK293 Tl flux	KCC2 ouabain	HEK293 Tl flux2
CC(C)N=C1NN=C(c2ccc(Cl)c(Cl)c2)CS1	30	11	4	2.4	0.34	·	·	·	·	·	·
CC1=CC2=NC(=O)/C(=C/c3coc4ccc(Cl)cc4c3=O)C(=N)N2O1	·	·	17	-9.5*	·	0.004*	-0.0043*	0.015*	0.00044*	0.0026*	0.0026*
O=C1CCC(=O)N1c1ccc(NC2CCN(Cc3ccccc3)CC2)c([N+](=O)[O-])c1	-3	3	30	-5.9*	-0.51	0.0072	0.0061	0.025*	?	0.024	0.011
NC(=O)COc1ccccc1/C=C1/SC(=O)N(CC(=O)N2CCc3ccccc3C2)C1=O	95*	-11	-14	-3.4*	-2	0.0058	0.0049	0.023*	0.007	0.016*	0.0091
CS/C(N)=N/C(=S)Nc1cccc(Cl)c1	·	·	14	7.5*	·	0.01	0.018*	0.034	?	0.023	?
O=C(NC1CCCC1)C(c1ccncc1)N(C(=O)c1csnn1)C1CCCC1 (configuration not stated)	-5	-16	-2	0.27	0.22	·	·	·	·	·	·
O=C(NC(=S)N1CCN(C/C=C/c2ccccc2)CC1)c1ccc(F)cc1	·	·	18	151*	·	0.0099*	0.13*	0.11*	0.11*	0.12*	0.11*
N#Cc1c(NC(=S)NC(=O)Cc2cccs2)sc2c1CCCCC2	4	45	-39	7.4*	-0.0074	0.0086	0.02*	0.028	0.0093*	?	0.0099
O=C(NC(=S)NC1CCCc2ccccc21)c1ccco1 (configuration not stated)	4	73*	6	63*	1.3	0.03*	0.17*	0.046*	0.097*	0.11*	0.035*
Cc1ccc(-c2nc(=S)c3c(n2Cc2ccco2)CC(C)(C)OC3)cc1	-1	14	-23	·	-0.0017	0.017*	0.025*	0.033	0.011*	0.028	0.012*
OC[C@@H]1CCCN1Cc1cn(-c2ccccc2)nc1-c1ccc2c(c1)OCO2	14	-9	14	·	-1.1	·	·	·	·	·	·
CSc1ccc(C(=O)C2CCCN(Cc3cccc4nccnc34)C2)cc1 (configuration not stated)	·	·	26	-1.6	·	·	·	·	·	·	·
Oc1c(I)cc(Cl)c2cccnc12	-4	57	-1	77*	·	0.0079	0.1*	0.067*	0.11*	0.11*	0.041*
O=C(Nc1ccccc1)OCCN1CCN(Cc2ccccc2)CCC1=O	3	14	25	-0.38	-1.2	·	·	·	·	·	·
Cc1nn(-c2ccccc2)c(C)c1/C=N/NC(=O)c1cc(C2CC2)[nH]n1	-2	8	6	·	·	0.0075	0.0046	0.026	0.0071	0.015*	0.0088
O=C(NCc1ccco1)c1ccc(Cl)c(S(=O)(=O)N2CCOCC2)c1	1	14	21	0.37	·	·	·	·	·	·	·
COc1ccc(-c2cc(C(=O)NCCc3ccc(S(N)(=O)=O)cc3)c3ccccc3n2)cc1	-6	-17	-359	0.5	0.022	·	·	·	·	·	·
COc1cc(/C=C/C(=O)O)cc(S(=O)(=O)Nc2ccc3nc(SC)sc3c2)c1OC	-3	-21	-22	0.096	-0.33	·	·	·	·	·	·
Cc1ccccc1C(=O)NC(=S)NCCC1=CCCCC1	7	71*	39	4.4*	-0.98	0.011	0.016*	0.034	0.026*	0.027*	?
Oc1c(Br)cc(Br)cc1/C=N/NC(=S)N[C@H]1CC2C=CC1C2 (some centres not stated)	·	·	-10	4.8*	·	0.0079	0.014*	0.03	0.01*	?	0.0094
O=C1C2Sc3[nH]c(=O)sc3C(c3ccccc3)C2C(=O)N1c1ccc(Cl)cc1 (configuration not stated)	-10	5	-42	-9.8*	·	0.0066	0.013*	0.024*	0.01*	0.011*	0.011
C=CCN(c1cccc(C(F)(F)F)c1)S(=O)(=O)c1cccc(C(=O)OCC(=O)NCCC)c1	-1	-2	13	-4.2*	·	?	0.004	0.024*	0.0059*	0.014*	?
CCCN1C(=O)c2ccc(C(=O)Nc3nccs3)cc2C1=O	-7	6	10	6*	-0.23	0.0077	?	0.029	0.0076	0.018	0.011
CC(=O)c1c(N2CCOCC2)[nH]c(-c2ccccc2)nc1=S	8	8	0	13*	0.35	0.017*	0.032*	?	0.019*	0.041*	?
CCCn1c(NC(=S)Nc2ccccc2)nc2ccccc21	31	24	10	28*	0.27	?	0.018*	0.03	0.0092*	0.038*	0.0094
SMILES	Lmaj promast	WT yeast gro inh	m-calpain inh	KCC2 mod	ROMK mod	KCC2 sec1	KCC2 bumet counter	KCC2 secondary2	HEK293 Tl flux	KCC2 ouabain	HEK293 Tl flux2
COc1ccc(CCCc2nnc(SCC(=O)Nc3ccc(OC)cc3)o2)cc1	0	-10	11	-0.035	0.031	·	·	·	·	·	·
NC(=O)[C@@H]1CCCN1Cc1nc(-c2ccc(C(F)(F)F)cc2)no1	-2	8	22	-1.5	-0.22	·	·	·	·	·	·
COC(=O)CCN(C(=O)c1ccc(OC(C)=O)cc1)c1ccccn1	-10	-10	19	-3.8*	·	0.016	0.005	0.027	0.0076	0.016	0.011
CCc1ccc(-c2nc(CS(=O)CC(=O)NCc3cccnc3)c(C)o2)cc1 (configuration not stated)	-1	-15	-35	4.4*	·	0.0052	0.0048	?	0.0076	?	0.011
COc1ccc(CN2CCC(C(=O)N3CCCC(C)C3)CC2)cc1OC (configuration not stated)	-7	7	-1	-0.3	-0.5	·	·	·	·	·	·
CC(=O)Nc1cccc2c1C(=O)N(c1ccc(OC(C)=O)cc1)C2=O	-5	1	10	·	-0.65	·	·	·	·	·	·
C=CCNC(=S)Nc1sc2c(c1C(N)=O)CCCC2	·	·	-15	8.3*	·	0.01	0.014*	0.032	0.012*	0.028*	0.011*
CC(C)Cc1c2c([nH]c(=S)c1C#N)CCCC2	-1	-6	0	27*	-0.0032	0.019*	0.068*	0.037	0.034*	0.058*	0.014*
Cc1cc(Br)ccc1-n1[nH]c(C)c(C=Nc2cccc3nsnc23)c1=O	0	-9	-59	16*	0.031	0.011	0.043*	0.029	0.017*	0.04*	?
N#Cc1ccc(-c2cccnc2)nc1SCc1ccc(Cl)cc1Cl	5	38	-22	0.52	-1.2	·	·	·	·	·	·
O=C(NCc1ccccc1)c1ccccc1OCC(=O)N1CCCCC1	22	6	5	-0.0044	0.85	·	·	·	·	·	·
Clc1ccc(-c2nc(NCCCN3CCOCC3)c3ccccc3n2)cc1	·	·	7	0.013	·	·	·	·	·	·	·
